Screening results from PubChem BioAssay.
Rows were chosen to be rich in hits. Some 17% of all compounds tested hit in one or more screens of this group.
DT40 TDP1 CPT: growth inhibition of DT40 Tdp1-/-;hTDP1 cells with camptothecin (screen for TDP1 inhibitors); chicken DT40 Tdp1-/-;hTDP1 cells + 20 nM CPT, ATP luminescence, 48 h; Potency, µM (series often up to 46.2 µM), inactives show at the top dose activity change, negative = growth inhibition, hits mostly inhibitors; actives 12% (n = 420,000); AID 686979; further: on the % scale 0 is the no-effect control and ±100 the full control effect; nearly all actives have a fitted effect of over 55% in size
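Chicken DT40 Tdp1-/- cells stably complemented with human TDP1 were seeded at 400 cells/well in medium containing 20 nM camptothecin, exposed to pin-transferred compounds, and grown at 37 °C for at least 48 hr. Viability was read as ATP luminescence.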
HepG2 tox: kills HepG2 cells in TGF-b inhibitor counter-screen. AID 588856. actives 0.76% (n = 410,000). Potency, µM (titrated, usually from 46.1 µM), inactives show at the highest dose activity change, negative = cytotoxicity, most hits filed as cytotoxic. HepG2 CAGA-GFP viability, ATP luminescence, 18 h
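HepG2 CAGA-GFP cells (1000/well, DMEM with 1% FBS) received compound, then TGF-beta at 500 pg/mL final, and were incubated 18 hours at 37 degrees C. Viability was read by CellTiter-Glo luminescence. Media-only wells were set as complete cell-killing and DMSO as no toxicity.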
ATXN2 expr inh: inhibitors of ATXN2 expression. HEK-293 ATXN2-luciferase reporter, luminescence, 24 h. Potency, µM (titrated, usually from 57 µM), for inactives: at the top dose activity change, negative = inhibition, most hits filed as inhibitors. actives 0.72% (n = 360,000). AID 1745845; further: on the % scale 0 is the no-effect control and ±100 the full control effect; nearly all actives have a fitted effect of over 55% in size
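qHTS (up to 57 uM final) was run with 24 h compound exposure of reporter cells at 37 °C. Each well was multiplexed: SteadyGlo luminescence measured ATXN2-luciferase expression after a fluorogenic Gly-Phe-AFC viability readout (25 uM final).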
S2 tox: reduces viability in counter-screen for ATXN expression inhibitors; S2 cells (HEK-293 line with an ATXN2-luciferase reporter) viability, CellTiter-Fluor protease fluorescence, 24 h; Potency, µM (highest dose often 56.7 µM), most hits filed as cytotoxic; actives 0.49% (n = 400,000); further: nearly all actives have a fitted effect of over 40% in size
TGFb inhibitor: inhibitors of TGF-b signaling. HepG2 CAGA-GFP TGF-b/SMAD3 reporter, GFP fluorescence, 18 h; TGF-beta stimulated, 500 pg/mL final. Potency, µM (top dose mostly 46.1 µM), for the others: at the highest dose activity, negative = inhibition, actives largely listed as inhibitors. actives 1.2% (n = 410,000). AID 588855; further: on the % scale 0 is the no-effect control and ±100 the full control effect; nearly all actives have a fitted effect of over 65% in size
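TGF-beta reporter screen: HEPG2 CAGA-GFP, 1% FBS, 500 pg/mL TGF-beta final, 18 h; per-cell GFP summed per well; curves fitted and categorized by class.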
DT40 TDP1 no CPT: qHTS for Inhibitors of human tyrosyl-DNA phosphodiesterase 1 (TDP1): qHTS in cells in absence of CPT. actives 15% (n = 420,000). DT40 Tdp1-/- hTDP1 cells, no CPT, ATP luminescence, 48 h. AID 686978, 2013. Potency, µM (titrated, usually from 46.2 µM), without a hit: top-dose activity change, negative = growth inhibition, hits mostly inhibitors; further: on the % scale 0 is the no-effect control and ±100 the full control effect; nearly all actives have a fitted effect of over 55% in size
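Luminescent ATP content (CellTiter-Glo) served as the growth readout. Knockout chicken DT40 cells expressing human TDP1 were exposed to compounds without camptothecin for a minimum 48 hr at 37 °C.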
The depositor's hits bear a star; i = inactive; u = inconclusive; x = no result shown; [ ] = another dose, or the depositor's remark. The call rests on the fitted dose curve; in most records, active means well fitted curve in the direction sought with a large enough effect; inconclusive means small, poorly fitted or top-dose-only effect, or another doubt; inactive means no such curve, though single readings can be large; an effect the other way counts as inactive or inconclusive. Potency means the concentration at half of the fitted maximal effect.

SMILES | DT40 TDP1 CPT | HepG2 tox | ATXN2 expr inh | S2 tox | TGFb inhibitor | DT40 TDP1 no CPT
CN1CCN(C(=O)CCCN2C(=O)/C(=C/c3ccc(Cl)cc3)SC2=S)CC1 | 14.6µM* | -20.1% | 4.9% | u | u | 11.6µM*
COc1cc(CNn2nnnc2N)cc(Br)c1OCc1c(Cl)cccc1Cl | 18.4µM* | -31.1% | -24.5% | i | 0.0% | 20.6µM*
N#Cc1c(NC(=O)CSc2nc(N)cc(=O)[nH]2)sc2c1CCCC2 | u | -6.3% | -13.6% | i | -9.6% | 23.1µM*
C=CCCC(=O)N1C[C@@H](CO)[C@@H](NC)C[C@H]1c1ccccc1Br | -17.6% | 0.4% | -3.4% | i | -19.1% | -2.1%
COc1cccc(C(=O)Nc2nnc(-c3ccc(F)cc3)o2)c1 | 10.3µM* | -26.6% | u | u | -23.8% | 9.2µM*
COc1ccc(NC(=O)c2ccc(Cl)c(S(=O)(=O)N3CCc4ccccc4C3)c2)cn1 | 20.6µM* | -2.3% | -18.3% | i | -21.4% | 23.1µM*
O=C(NCCC(=O)N(Cc1ccco1)Cc1cccs1)c1ccc([N+](=O)[O-])cc1 | u | -23.7% | -19.0% | i | -23.0% | u
Cc1ccc(CN2C(=O)c3ccccc3Sc3ccc(C(=O)NCc4ccco4)cc32)cc1 | -20.8% | -21.3% | x | x | 0.0% | u
C[C@H](CO)N1C[C@H](C)[C@@H](CN(C)Cc2ccc(-c3ccccc3)cc2)OCc2cnnn2CCCC1=O | u | -14.4% | 4.4% | i | -12.5% | u
Cc1ccc2c(c1)CCCN2C(=O)c1cnn2c1NC(=C1CC1)C=C2C(F)F | 10µM* | -8.8% | x | x | -12.6% | 10µM*
Fc1ccc(/C=C/c2nccc3ccccc23)cc1 | 7.08µM* | -22.6% | x | x | -9.0% | 14.1µM*
COc1ccccc1CNS(=O)(=O)c1cc(C)ccc1OC | -5.3% | 0.6% | -6.9% | i | 0.0% | -2.3%
Clc1ccc(-c2nn3cnnc3s2)c(Cl)c1 | 4.2% | -0.9% | 12.1% | i | -9.3% | -22.7%
O=C(CN1C(=O)C(=O)N(C2CCCC2)C1=O)Nc1ccc([N+](=O)[O-])cc1 | -23.3% | -34.6% | -8.2% | i | 2.7% | -3.8%
COc1ccccc1OCc1cc(C(=O)N2CC3C[C@@H]4CC2C[C@H](C3)C4)no1 | 11.6µM* | -10.4% | 32.2% | i | 1.1% | 13µM*
Cc1cccc(CSc2nc3c(c(=O)[nH]2)CCC3)c1 | u | 2.2% | 0.3% | i | u | u
COCCNC(=O)c1onc(CS(=O)(=O)c2cc(C)cc(C)c2)c1C(=O)NCCOC | -1.2% | 0.6% | 3.6% | i | 4.0% | -4.6%
COC(=O)C1=C(Nc2cc(Cl)cc(Cl)c2)CSC1 | -6.7% | 0.9% | -7.4% | i | -0.4% | -26.0%
CC(O)(c1ccc(F)c(F)c1)c1nc(-c2ccncc2)cs1 (centres undefined) | 20.6µM* | -26.3% | -18.4% | i | u | 13µM*
O=C1C2C(c3ccccc3)CC=CC2C(c2ccc(C(F)(F)F)cc2)N1Cc1ccccc1 (centres undefined) | x | -56.6% | x | x | 12.6µM* | x
Clc1ccc(OCCCNCc2ccccc2)c2ccccc12 | u | -61.5% | -20.7% | i | u | u
N#CCCn1c(=O)cnc2cnc(N3CCOCC3)nc21 | u | x | x | x | x | -13.4%
Cc1ccc2oc(/N=C(\N)NC(=O)C3CC3)nc2c1 | 9.2µM* | -17.3% | x | u | -18.3% | 4.61µM*
CC(=O)Nc1ccc(NC(=O)C(C)OC(=O)C2(c3ccccc3F)CCCC2)cc1 (centres undefined) | u | 9.0% | -5.3% | i | 17.5% | u
